biological target: T1, FLI1 (Homo sapiens, UniProt Q01543 1-452); assay: DAPPL (digital affinity profiling via proximity ligation, sequencing); 10 mM Tris-HCl pH 7.5, 50 mM NaCl, 1 mM DTT, 4% glycerol, room temperature, 30 min; GST-TFs on glutathione beads, 16-mer random dsDNA library, 0.1% formaldehyde crosslink after washing; high values mean tight binding; conditions: protein: recombinant; tags: N-terminal GST; dsDNA, one strand shown
T1 sequence: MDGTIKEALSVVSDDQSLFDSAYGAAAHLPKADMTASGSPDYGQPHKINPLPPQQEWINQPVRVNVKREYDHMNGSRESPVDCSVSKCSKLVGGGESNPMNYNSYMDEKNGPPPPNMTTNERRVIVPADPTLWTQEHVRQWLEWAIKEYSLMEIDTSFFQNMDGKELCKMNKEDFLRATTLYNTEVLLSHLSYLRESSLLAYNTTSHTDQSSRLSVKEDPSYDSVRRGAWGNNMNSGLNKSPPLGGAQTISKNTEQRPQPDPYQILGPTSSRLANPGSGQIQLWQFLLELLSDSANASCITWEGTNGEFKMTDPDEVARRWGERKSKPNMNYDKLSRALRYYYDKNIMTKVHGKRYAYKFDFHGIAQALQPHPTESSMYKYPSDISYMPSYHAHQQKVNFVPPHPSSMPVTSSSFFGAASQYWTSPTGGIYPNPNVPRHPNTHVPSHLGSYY
Outline: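 After expression in yeast as GST fusions, human transcription factors were bound to glutathione beads, DNA-barcoded and mixed with a tag-only sample. The pools were incubated with 200 nmole of a 16-mer random double-stranded DNA library in Tris/NaCl/DTT/glycerol buffer (30 min, room temperature), washed and crosslinked with 0.1% formaldehyde. Proximity ligation with BsaI/T4 ligase ran for 1 h at 37 °C, before PCR amplification and sequencing on an Illumina NextSeq500. Binding signal is a hexamer's read frequency for a factor divided by its frequency for the tag-only sample.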

Row | Sequence | binding signal
1 | ACCTAG | 1.01 fold enrichment (6-mer frequency, TF over GST control)
2 | GCTAAG | 1.13 fold enrichment (6-mer frequency, TF over GST control)
3 | GATTTA | 1.02 fold enrichment (6-mer frequency, TF over GST control)
4 | TGGATA | 1.08 fold enrichment (6-mer frequency, TF over GST control)
5 | ATAAGA | 1.02 fold enrichment (6-mer frequency, TF over GST control)
6 | CTAGAA | 1.06 fold enrichment (6-mer frequency, TF over GST control)
7 | TGAATC | 1.03 fold enrichment (6-mer frequency, TF over GST control)
8 | GTAAGC | 1.02 fold enrichment (6-mer frequency, TF over GST control)
9 | GATCTA | 1.12 fold enrichment (6-mer frequency, TF over GST control)
10 | GCTAGT | 1.1 fold enrichment (6-mer frequency, TF over GST control)
11 | AGATCT | 1.06 fold enrichment (6-mer frequency, TF over GST control)
12 | AGCTAG | 1.05 fold enrichment (6-mer frequency, TF over GST control)
13 | TAAGGG | 1.01 fold enrichment (6-mer frequency, TF over GST control)
14 | CTTAAG | 1.06 fold enrichment (6-mer frequency, TF over GST control)
15 | TAAAGG | 1.04 fold enrichment (6-mer frequency, TF over GST control)
16 | AGTCTC | 1.04 fold enrichment (6-mer frequency, TF over GST control)
17 | TGAAGA | 1 fold enrichment (6-mer frequency, TF over GST control)
18 | TGATTA | 1.07 fold enrichment (6-mer frequency, TF over GST control)
19 | TAGATA | 1.07 fold enrichment (6-mer frequency, TF over GST control)
20 | TCGAGC | 1.02 fold enrichment (6-mer frequency, TF over GST control)

Row | Sequence | binding signal
21 | CCCCAG | 1.07 fold enrichment (6-mer frequency, TF over GST control)
22 | TGATAG | 1.14 fold enrichment (6-mer frequency, TF over GST control)
23 | GCCCGA | 1.12 fold enrichment (6-mer frequency, TF over GST control)
24 | GTTCGC | 1.06 fold enrichment (6-mer frequency, TF over GST control)
25 | GGATCT | 1.08 fold enrichment (6-mer frequency, TF over GST control)
26 | TTAGAT | 1.05 fold enrichment (6-mer frequency, TF over GST control)
27 | TTGCCA | 1.07 fold enrichment (6-mer frequency, TF over GST control)
28 | TCAATC | 1.08 fold enrichment (6-mer frequency, TF over GST control)
29 | ATAAGT | 1.08 fold enrichment (6-mer frequency, TF over GST control)
30 | TCTAGA | 1.05 fold enrichment (6-mer frequency, TF over GST control)
31 | CTAGCC | 1.07 fold enrichment (6-mer frequency, TF over GST control)
32 | TAGACT | 1.03 fold enrichment (6-mer frequency, TF over GST control)
33 | TTAAGA | 1.05 fold enrichment (6-mer frequency, TF over GST control)
34 | GCTGGT | 1.29 fold enrichment (6-mer frequency, TF over GST control)
35 | CGTTTA | 1.08 fold enrichment (6-mer frequency, TF over GST control)
36 | GATCAA | 1.01 fold enrichment (6-mer frequency, TF over GST control)
37 | CGTCTG | 1.13 fold enrichment (6-mer frequency, TF over GST control)
38 | TAAGCA | 1.08 fold enrichment (6-mer frequency, TF over GST control)
39 | CATGCG | 1.01 fold enrichment (6-mer frequency, TF over GST control)

Reference: publication PMC7862700, “An all-to-all approach to the identification of sequence-specific readers for epigenetic DNA modifications on cytosine”
